The values that follow come from PubChem BioAssay AID686978 (National Center for Advancing Translational Sciences (NCATS), 2013).

The structures appear in SMILES notation. “And” between values parts separate entries of the source, which are not always exact repeats. Equal entries are not always repeated. The campaign covered roughly 420,000 compounds. About 64,000 (15%) were called active. A call without a number means that no potency is given here. Another 27% or so got no clear call; they are omitted. The call rests on the fitted dose curve; in most records, active means well fitted inhibition curve with a large enough effect; inconclusive means small, poorly fitted or top-dose-only effect; inactive means flat fitted curve, though single readings scatter. Many of the other results were omitted from the sample, so actives are more common in it than they were.
Potency means the concentration at half of the fitted maximal effect.

The nature of this experiment: qHTS for Inhibitors of human tyrosyl-DNA phosphodiesterase 1 (TDP1): qHTS in cells in absence of CPT. Further: nearly all actives have a fitted effect of over 55% in size. As to conditions: DT40 Tdp1-/- hTDP1 cells, no CPT, ATP luminescence, 48 h; series mostly up to 46.2 µM. In a few lines: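 No-CPT arm: Tdp1-/-;hTDP1 DT40 cells (400/well) plus compounds, incubated ≥48 hr at 37 °C. Readout CellTiter-Glo luminescence.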
(In qHTS, concentration-response curves come from the screen itself.)
For `CCCCC(=O)N/N=C/c1c(O)n(CCC2=CCCCC2)c(=O)[nH]c1=O`, the Potency is 25.9 µM (active).
For `O=C(O)COc1ccccc1/C=C1\C(=O)NC(=O)N(CCC2=CCCCC2)C1=O`, the Potency entry is “inactive”.
Still for that read-out and setting: the value for `CC1CNCCN1c1ccc(Cl)cc1` (stereo not given) was “inactive”.
Turning to `O=C(O)C1CSC(c2cccnc2)N1` (stereo not given), the Potency entry was “inactive”.
Turning to `CCC(=NCc1ccco1)c1c(O)n(Cc2ccccc2)c(=O)[nH]c1=O`, the Potency result is “inactive”.
Still for that read-out and setting: with `CC(=O)NC(=O)NC(C)Cc1ccccc1` (stereo not given) the entry was “inactive”.
As for `CCCCC(=O)N/N=C/c1c(O)n(-c2ccccc2)c(=O)[nH]c1=O`, the Potency result was “inactive”.
Consider `CCC1(C)CC(CCNCc2ccc(N(C)C)cc2)(c2ccc(F)cc2)CCO1` (stereo not given), for which the Potency was 16.4 µM (active).
Same read-out and setting: with `Cc1cccc(-n2c(O)c(/C=N/N3CCOCC3)c(=O)[nH]c2=S)c1` the entry was “inactive”.
On the same count and under the same terms, with `COc1cc(C(c2c(O)c3ccccc3oc2=O)c2c(C)n(C)n(-c3ccccc3)c2=O)ccc1O` (stereo not given) the entry was “inactive”; with `CCN1CCN(C(=O)Cc2coc3cc(C)cc(C)c23)CC1`, “inactive”; with `O=C1NCN(c2ccccc2)C12CCN(C(c1cccs1)c1nnnn1C1CCCCC1)CC2` (stereo not given), 16.4 µM (active).
For `c1ccc(CCCCN2CCC(c3ccccc3)CC2)cc1`, the Potency was 11.9 µM (active) and 18.4 µM (active).
Same read-out and setting: with `Cc1c(C(=O)O)cccc1-n1c(C)cc(/C=C2\C(=O)NC(=O)N(c3ccc4c(c3)OCO4)C2=O)c1C` the entry was “inactive”; with `CCN(CC)c1ccc([N+](=O)[O-])c2cccnc12`, “inactive”; with `CC(=O)N1CN2CN(C(C)=O)CC(C(=O)c3ccc(Br)cc3)(C2)C1`, “inactive”.
With `Fc1cccc(F)c1CN1CCN(Cc2c(F)cccc2F)CC1`, the Potency entry was “inactive”.
On the same count and under the same terms, with `COC(=O)C1=C(c2cccc(OCc3ccccc3)c2)C[C@@H]2CC[C@H]1N2C(=O)NNCc1ccccc1` the figure was 10.3 µM (active).
On the same count and under the same terms, the value for `CCOC(=O)c1c(N)n(CCN2CCOCC2)c2nc3ccccc3nc12` was “inactive”; that for `O=c1[nH]c2ccccc2n1C1CCN(C(c2ccccc2)c2nnnn2Cc2ccccc2)CC1` (stereo not given) was 14.6 µM (active).
Still for that read-out and setting: the value for `CN(C)C(=O)Oc1ccc2c(c1)O/C(=C\c1ccccc1)C2=O` was “inactive”; that for `COC(=O)[C@@]12C[C@@H](CC(=O)NCc3cccc(C(F)(F)F)c3)C(=O)N(Cc3ccco3)C1=CCC(C)(C)C2` was 13 µM (active).
As to `CCOP(=O)(OCC)C(Nc1cccc(C)c1)c1ccc(F)cc1` (stereo not given), the Potency was 16.4 µM (active).
Still for that read-out and setting: the value for `Cc1ccc(NC(=O)COc2ccc(-n3ccnc3)cc2)cc1Cl` was 20.6 µM (active); that for `Cc1nc2nc(C)c(CCC(=O)N3CCC4(CC3)OCCO4)c(C)n2n1` was “inactive”.
Same read-out and setting: with `OC1/C(=C/c2ccc(C(F)(F)F)cc2)N2CCC1CC2` (stereo not given) the entry was “inactive”; with `COc1ccc(N=Cc2c(O)n(C)c(=O)[nH]c2=O)cc1`, “inactive”.
Still for that read-out and setting: with `CCOP(=O)(OCC)C(Cc1ccccc1)N=C(c1ccccc1)c1ccccc1` (stereo not given) the figure was 14.6 µM (active); with `c1csc(CN2CC3(CCNCC3)C2)n1`, “inactive”; with `N=c1ccccn1Cc1ccccc1`, “inactive”.
Take `CN1CCN(Cc2ccc(OC(F)(F)F)cc2)CC1`: the Potency result was “inactive”.
The same measure, in the same setting: with `Cc1nc2ccccn2c1P(=S)(N1CCCCC1)N1CCCCC1` the figure was 18.4 µM (active); with `CNC(=O)Nc1ccc(C(O)(C(=O)OC)C(F)(F)F)cc1` (stereo not given), “inactive”.
The same measure, in the same setting: with `CCc1ccccc1NC(=O)c1sc2nc3c(cc2c1N)CN(Cc1ccccc1)CC3` the figure was 5.8 µM (active); with `CN(C)/C=C(\C=[N+](C)C)c1[nH]ncc1[N+](=O)[O-]`, “inactive”; with `COc1ccc(-c2nc(CS(=O)CC(=O)N3CCC4(CC3)OCCO4)c(C)o2)cc1` (stereo not given), “inactive”.
Turning to `CCCCCCN=C(CC)c1c(O)n(CCCC)c(=O)[nH]c1=O`, the Potency was 25.9 µM (active).
With `O=C1/C(=C\c2ccc3c(c2)OCO3)N2CCC1CC2`, the Potency result was “inactive”.
On to `CCC(=O)OC(Cc1ccccc1)(c1ccccc1)C(C)CN(C)C` (stereo not given), for which the Potency entry is “inactive”.
Same read-out and setting: with `Cc1ccc(S(=O)(=O)N(C)c2ccc(C(=O)NCC3(N(C)C)CCCCC3)cc2)cc1` the entry was “inactive”; with `CN(c1ccccc1)c1ccc([N+](=O)[O-])c2nonc12`, 16.4 µM (active); with `CCC1(CC(C)c2ccccc2)C(=O)NC(=O)NC1=O` (stereo not given), “inactive”.
For `CCC(C)(O)C(=O)OC1C(=O)OC2CC3C(C)=CC(=O)C(O)C3(C)C3C4(O)OCC23C1C(C)C4O` (stereo not given), the Potency is 0.13 µM (active).
As for `COCCNC(=O)CN1C2CCC1CC(O)(c1cccnc1)C2` (stereo not given), the Potency result is “inactive”.
Same read-out and setting: with `Cc1cccc2c(CCN)c[nH]c12` the entry was “inactive”.
The same measure, in the same setting: the value for `CC(=O)c1c(O)c(C)c(O)c(Cc2c(O)c3c(c(C(=O)/C=C/c4ccccc4)c2O)OC(C)(C)C=C3)c1O` was 8.91 µM (active) and 19.8 µM (active) and 13.3 µM (active); that for `CC(C)C(N)C(=O)OCCOCn1cnc2c(=O)[nH]c(N)nc21` (stereo not given) was 4.11 µM (active); that for `Cc1ccc(-c2cc(C(=O)N3CCC4(CC3)OCCO4)no2)cc1` was “inactive”.
Still for that read-out and setting: with `CNC(=O)N(C)c1nnc(C(C)(C)C)s1` the entry was “inactive”; with `CSc1nc2ccc(C)cc2c(=O)n1-c1cccnc1`, “inactive”; with `CC(=O)Nc1cc(-c2cccc(CO)c2)cn2c(-c3cccc(C(F)(F)F)c3)cnc12`, 18.4 µM (active).
As to `Cn1cc(C(=O)OCC(=O)N2CCCC2)c2ccccc21`, the Potency entry is “inactive”.
Same read-out and setting: with `COc1cc(Cl)ccc1Nc1ncc(C(=O)N2CCN(c3ccccc3OC)CC2)c2ccccc12` the figure was 5.8 µM (active); with `CC(Cc1cccs1)NCc1ccc(Cl)cc1` (stereo not given), “inactive”; with `c1cc2c(cc1[C@H]1OC[C@H]3[C@@H]1CO[C@@H]3c1ccc3c(c1)OCO3)OCO2`, “inactive”.
On the same count and under the same terms, with `C[C@]12CCC3C(CC[C@H]4C[C@@H](O)CC[C@]34C)C1CC[C@@H]2O` (stereo not given in full) the entry was “inactive”; with `Cc1ccc(Cl)cc1N1CCN(C(=O)C2CCC(CNS(=O)(=O)c3cccs3)CC2)CC1` (stereo not given), 18.4 µM (active); with `CCCCCn1c(=O)c(C(=O)NCc2ccccc2)c(O)c2ccccc21`, 6.51 µM (active).
Same read-out and setting: with `Cc1cc2ccccn2c1C(C[N+](=O)[O-])c1c(F)cccc1Cl` (stereo not given) the figure was 14.6 µM (active); with `CN(C)C(=O)Oc1cc(OC(=O)N(C)C)cc(C(O)CNC(C)(C)C)c1` (stereo not given), “inactive”.
As to `CCOP(=O)(OCC)C(NC(=O)c1ccc(OC)cc1)C(Cl)(Cl)Cl` (stereo not given), the Potency result was “inactive”.
As to `CC(=C1C(=O)c2ccccc2C1=O)N1CCN(CCN=Cc2c(O)n(C)c(=O)n(C)c2=O)CC1`, the Potency result is “inactive”.
Same read-out and setting: with `COC(=O)C1=C(c2ccccc2)C[C@@H]2CC[C@H]1N2C(=O)N1CCCCC1` the figure was 6.51 µM (active).
Same read-out and setting: the value for `Cc1cccc(NC(=O)OC2CN3CCC2CC3)c1` (stereo not given) was “inactive”.
With `COC(=O)CN1C(=O)C2(C(C(=O)OC)=C(N)Oc3ccccc32)C2=C1CC(C)(C)CC2=O` (stereo not given), the Potency result is “inactive”.
Consider `CN1CCc2cc3c(cc2[C@H]1[C@@H]1OC(=O)c2c1ccc1c2OCO1)OCO3`, for which the Potency result was “inactive”.
As to `CCCCCCCCCCCCn1ccc(=N)cc1`, the Potency was 0.411 µM (active).
The same measure, in the same setting: with `CNP1(NC)=Nc2nn(-c3ccccc3)c(N)c2C(c2ccccc2)=N1` the entry was “inactive”; with `COc1ccc(C(=O)C2CCCN(Cc3ccc(C)s3)C2)cc1OC` (stereo not given), 14.6 µM (active); with `CCOc1ccc(-c2cc(C)[n+](CCN(CC)CC)c(-c3ccc(OCC)cc3)c2)cc1`, 0.184 µM (active).
On to `COc1cccc(C(c2nnnn2-c2ccc3c(c2)OCCO3)N2CCC3(CC2)C(=O)NCN3c2ccccc2)c1OC` (stereo not given), for which the Potency is 16.4 µM (active).
On the same count and under the same terms, the value for `O=C(O)CCn1cc(C=C2C(=O)NC(=S)NC2=O)c(-c2cccc(Br)c2)n1` was “inactive”; that for `CC(C)=C[C@@H]1[C@@H](C(=O)OCc2coc(Cc3ccccc3)c2)C1(C)C` was “inactive”.
On to `N[C@H](Cc1o[nH]c(=O)c1Cl)C(=O)O`, for which the Potency result was “inactive”.
Same read-out and setting: the value for `COc1ccc(-n2c(-c3ccccc3)nc3ccccc3c2=O)cc1` was 13 µM (active); that for `NCCc1ccc(S(=O)(=O)F)cc1` was “inactive”.
Still for that read-out and setting: with `CCOP(=O)(OCC)C(NC(=O)c1ccc(C)cc1)C(Cl)(Cl)Cl` (stereo not given) the entry was “inactive”.
Still for that read-out and setting: the value for `C=Cn1ccnc1P(=S)(c1cc(N(CC)CC)ns1)c1nccn1C=C` was “inactive”.
As for `C[C@]12CCCCC1=CC(=O)C1C2CC[C@@]2(C)C1C[C@@H](F)[C@@H]2O` (stereo not given in full), the Potency was 16.4 µM (active).
On the same count and under the same terms, with `Cc1ccc2c(c1)C1CN(C)CCC1N2C(=O)Cn1nnc(-c2ccccc2F)n1` (stereo not given) the entry was “inactive”.
Still for that read-out and setting: the value for `CCN(CC)C(=O)Oc1ccc(NC(=O)N2CCOCC2)cc1` was “inactive”.
Same read-out and setting: with `Cc1ccccc1N1C(=O)NC(=O)/C(=C\c2cc(C)n(C)c2C)C1=O` the entry was “inactive”; with `Cc1ccc(Cn2c(C)c3cnn(CC(=O)N4CCC5(CC4)OCCO5)c(=O)c3c2C)cc1`, 14.6 µM (active).
Turning to `Cc1ccc(NC(=O)CN(C)CC(=O)Nc2cccc(F)c2)cc1[N+](=O)[O-]`, the Potency is 1.16 µM (active).
Take `Nc1ccc(Cc2ccc(N)c(Cl)c2)cc1Cl`: the Potency result was “inactive”.
Same read-out and setting: the value for `N#CC1=C(N)Oc2c(c(=O)oc3ccccc23)C1c1ccccc1OC(=O)c1cccs1` (stereo not given) was 23.1 µM (active).
Turning to `O=c1oc2ccccc2c(O)c1C(c1ccccc1O)c1c(O)c2ccccc2oc1=O`, the activity change, negative = growth inhibition is -17.6% [at 9.04 µM] (inactive).
Regarding `COc1ccccc1C1=NCc2nnc(CSC)n2-c2ccc(Cl)cc21`, the Potency entry was “inactive”.
As to `C#C[C@]1(OC(=O)CCCCCC)CC[C@H]2[C@@H]3CCC4=CC(=O)CC[C@@H]4[C@H]3CC[C@@]21C`, the Potency entry was “inactive”.
As for `O=c1[nH]c(=O)n(CCc2ccccc2)c(O)c1/C=N/N1CCOCC1`, the Potency entry was “inactive”.
Still for that read-out and setting: the value for `CC(=O)N(C1=NCCCS1)c1ccccc1F` was “inactive”; that for `CCN1CCN(c2nc3c(c(=O)[nH]2)CCC3)CC1` was “inactive”.
The same measure, in the same setting: with `CN1CC[C@H](c2c(O)cc(O)c3c(=O)cc(-c4ccccc4Cl)oc23)[C@H](O)C1` the figure was 0.0282 µM (active); with `CC/C(=N\NC(=O)c1ccccc1O)c1c(O)n(Cc2ccccc2)c(=O)[nH]c1=O`, “inactive”.
The same measure, in the same setting: the value for `Cc1ccsc1C(=O)C1CCCN(Cc2ccc(O)cc2)C1` (stereo not given) was “inactive”.
